Reference: PubChem BioAssay (NCATS)
Values joined by “and” are separate entries in the source; they are usually repeats but may differ in a detail not shown here. Equal values may be shown once. Results filed as inconclusive are left out. Where a call stands in place of a potency, no number is given. Values without a mark were called inactive. Active and inactive are the calls of the source. Unless noted, calls follow the shape of the dose curve; as a rule, active = well fitted curve in the direction sought with a large enough effect; inconclusive = small, poorly fitted or top-dose-only effect, or another doubt; inactive = no such curve, though single readings can be large; an effect the other way counts as inactive or inconclusive.

Key:
[1] = Cell Viability - Renal Proximal Tubule (AID 545); also: nearly all actives have a fitted effect of over 40% in size
Summary of the method: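 In this qHTS format, normal rat kidney-derived proximal tubule cells in complete culture medium receive compound titrations, then sit 40 hours at 37 °C before luciferase-based ATP quantitation; potency is reported as AC50 from concentration-response curves.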

[2] = biological target: Cytochrome P450 3A4 (Homo sapiens) (UniProt P08684); experiment: qHTS Assay for Inhibitors and Substrates of Cytochrome P450 3A4 (AID 884); also: series mostly up to about 57 µM; nearly all actives have a fitted effect of over 50% in size
Cytochrome P450 3A4 (Homo sapiens), sequence (P08684 whole entry, looked up): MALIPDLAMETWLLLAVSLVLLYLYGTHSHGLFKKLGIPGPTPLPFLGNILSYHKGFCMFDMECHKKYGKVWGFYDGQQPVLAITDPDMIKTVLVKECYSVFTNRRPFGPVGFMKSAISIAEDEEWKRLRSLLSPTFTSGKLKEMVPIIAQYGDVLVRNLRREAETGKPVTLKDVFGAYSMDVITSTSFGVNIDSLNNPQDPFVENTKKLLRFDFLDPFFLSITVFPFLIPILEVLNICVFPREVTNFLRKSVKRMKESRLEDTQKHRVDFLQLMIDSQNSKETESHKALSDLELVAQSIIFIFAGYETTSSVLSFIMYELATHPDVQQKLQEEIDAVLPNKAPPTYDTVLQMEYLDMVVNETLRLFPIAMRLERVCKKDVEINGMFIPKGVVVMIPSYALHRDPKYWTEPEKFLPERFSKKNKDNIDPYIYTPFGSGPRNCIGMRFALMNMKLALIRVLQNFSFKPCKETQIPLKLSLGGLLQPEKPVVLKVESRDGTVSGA
Summary of the method: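 Luminescent readout of luciferin produced by CYP3A4 (20 nM) dealkylation of Luciferin-PPXE, 25 uM (its KM). NADPH-driven reaction ran 60 min at RT after 10 min compound preincubation; data scaled to 57 uM ketoconazole as 100% inhibition.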

[3] = Cell Viability - LYMP2-009 (AID 968); also: nearly all actives have a fitted effect of over 55% in size; also: potency is read from the fitted curve at half-maximal effect
[4] = Cell Viability - LYMP2-011 (AID 969); also: nearly all actives have a fitted effect of over 60% in size; also: potency is read from the fitted curve at half-maximal effect
Summary of the method: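 In this qHTS cytotoxicity format, compounds are tested across concentrations on human lymphoblastoid cells in complete medium for 24 hours at 37 C. Viability is taken as cellular ATP measured by luciferase luminescence.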

[5] = Cell Viability - LYMP2-017 (AID 972); also: nearly all actives have a fitted effect of over 55% in size; also: potency is read from the fitted curve at half-maximal effect
Summary of the method: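 Cytotoxicity is scored as a concentration-dependent drop in cellular ATP in a human lymphoblastoid line after 24 hr treatment at 37 C. Values are AC50s from Hill-equation modelling.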

[6] = Cell Viability - LYMP2-019 (AID 973); also: nearly all actives have a fitted effect of over 55% in size
Summary of the method: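 Cytotoxicity is scored as a concentration-dependent drop in cellular ATP after cells (2500/well) receive compound for 24 hr at 37 C. Tetraoctylammonium bromide serves as positive control.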

[7] = Cell Viability - LYMP2-002 (AID 977);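 also: compound exposure lasted 24 h at 37 °C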; also: potency is read from the fitted curve at half-maximal effect
Summary of the method: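 Human lymphoblastoid cells, 2500/well, complete medium; 5 h 37 C settle; compound 24 h 37 C; CellTiter-Glo, 30 min RT; luminescence. Decrease in ATP = cytotoxicity; AC50 via Hill equation.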

[8] = Cell Viability - LYMP2-010 (AID 981); also: nearly all actives have a fitted effect of over 55% in size; also: potency is read from the fitted curve at half-maximal effect
Summary of the method: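 Steps: seed 2500 LYMP2-010 cells per well; incubate 5 hr at 37 C; add compound; incubate 24 hr at 37 C; add CellTiter-Glo, wait 30 min at room temperature; read luminescence. Concentration-response fitted to Hill equation for AC50.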

[9] = biological target: Retinoic acid receptor RXR-alpha (Homo sapiens) (UniProt P19793); experiment: qHTS assay for small molecule antagonists of retinoid X receptor alpha signaling (AID 588546; active = well fitted inhibition curve with a large enough effect in the signal ratio, with a control signal flat, not every such curve was filed as active; the % refers to the signal ratio;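 also: cells stimulated with 9-cis-retinoic acid as agonist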); conditions: HEK293T RXRa-UAS-bla, beta-lactamase ratio, antagonist mode
Retinoic acid receptor RXR-alpha (Homo sapiens), sequence (P19793 whole entry, looked up): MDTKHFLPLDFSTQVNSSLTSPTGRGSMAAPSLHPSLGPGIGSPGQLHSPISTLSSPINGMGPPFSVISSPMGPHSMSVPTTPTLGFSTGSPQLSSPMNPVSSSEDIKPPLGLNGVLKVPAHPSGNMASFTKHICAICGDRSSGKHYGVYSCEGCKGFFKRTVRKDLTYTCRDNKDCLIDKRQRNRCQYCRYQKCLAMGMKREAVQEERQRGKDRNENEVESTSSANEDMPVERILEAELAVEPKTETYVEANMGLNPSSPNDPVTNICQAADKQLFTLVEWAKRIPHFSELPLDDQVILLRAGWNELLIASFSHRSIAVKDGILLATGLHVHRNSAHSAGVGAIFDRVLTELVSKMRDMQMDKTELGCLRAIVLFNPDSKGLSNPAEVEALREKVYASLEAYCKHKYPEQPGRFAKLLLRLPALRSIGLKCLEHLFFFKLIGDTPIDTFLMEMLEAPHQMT
Summary of the method: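 Beta-lactamase reporter inhibition, read as CCF4 fluorescence ratio (ex 405, em 460/530 nm) after 2 h at RT. HEK293T UAS-bla cells, 2500/well, were stimulated with 9-cis-RA at 500 or 100 nM final alongside test compound for 18 h at 37 C.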

[10] = qHTS assay for small molecule activators of the nuclear factor-kappa B (NF-kB) signaling pathway (AID 651749; active = well fitted activation curve with a large enough effect in the signal ratio; the % refers to the signal ratio; also: series mostly up to about 77 µM); conditions: NF-kB-bla ME-180 cells, beta-lactamase FRET ratio, 16 h; stronger effect = higher value
Summary of the method: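 In this qHTS format, compounds acting as activators increase NF-kB-driven beta-lactamase in ME-180 cells, measured as disrupted FRET after 16 hr exposure at 37C and 5% CO2.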

[11] = qHTS assay for environmental chemicals that activate the Aryl hydrocarbon Receptor (AhR) signaling pathway (AID 651777); conditions: 1A2-DRE human hepatoma cells, luciferase, 24 h; activation: stronger effect = higher value; also: nearly all actives have a fitted effect of over 15% in size
Summary of the method: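 Quantitative HTS in stably transfected human liver-derived cells whose luciferase gene sits downstream of the CYP1A2 promoter and dioxin response element. After 24 hr exposure at 37 C, One-Glo luminescence was measured.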

[12] = biological target: Nuclear receptor ROR-gamma (Homo sapiens) (UniProt P51449); experiment: qHTS assay for small molecule antagonists of the retinoid-related orphan receptor gamma (ROR-gamma) signaling pathway (AID 651802); also: nearly all actives have a fitted effect of over 60% in size; also: potency is read from the fitted curve at half-maximal effect
Nuclear receptor ROR-gamma (Homo sapiens), sequence (P51449 whole entry, looked up): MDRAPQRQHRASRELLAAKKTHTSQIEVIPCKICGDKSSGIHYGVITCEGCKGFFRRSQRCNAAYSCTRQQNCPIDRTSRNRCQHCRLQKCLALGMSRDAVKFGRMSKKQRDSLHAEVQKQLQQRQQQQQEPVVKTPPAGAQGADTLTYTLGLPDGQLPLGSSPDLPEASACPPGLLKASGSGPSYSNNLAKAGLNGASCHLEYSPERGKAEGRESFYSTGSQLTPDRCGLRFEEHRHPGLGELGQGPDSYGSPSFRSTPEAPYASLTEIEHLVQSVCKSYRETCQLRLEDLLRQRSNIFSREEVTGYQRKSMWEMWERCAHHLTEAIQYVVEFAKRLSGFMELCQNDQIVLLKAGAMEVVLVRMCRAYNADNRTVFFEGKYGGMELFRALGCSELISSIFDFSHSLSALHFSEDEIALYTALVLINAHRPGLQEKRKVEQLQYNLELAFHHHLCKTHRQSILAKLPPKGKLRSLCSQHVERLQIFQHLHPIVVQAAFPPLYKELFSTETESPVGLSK
Summary of the method: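 Steps: cells dispensed; compound or DMSO transferred by pin tool; doxycycline added to induce the ROR response element-driven luciferase; plates held 16hr at 37C; ONE-Glo added and luminescence measured.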

[13] = qHTS assay for small molecule agonists of the antioxidant response element (ARE) signaling pathway measured by Nrf2-dependant transcriptional activity (AID 720636; active = well fitted curve in the direction sought with a large enough effect in the repeat runs; an effect the other way counts as inactive or inconclusive)
Summary of the method: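 Quantitative HTS format in HepG2 cells stably expressing an ARE-luciferase reporter; 16 hr compound treatment at 37 C, luciferase signal detected with ONE-Glo.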

[14] = qHTS assay for small molecule antagonists of the retinoid-related orphan receptor gamma (ROR-gamma) signaling pathway - cell viability counter screen (AID 720652; active = well fitted curve in the direction sought with a large enough effect in the repeat runs; an effect the other way counts as inactive or inconclusive;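 also: CHO reporter cells with doxycycline-induced ROR-gamma expression; series mostly up to about 92 µM; compound exposure lasted 16 hr before ATP read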)
Summary of the method: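 Steps: seed CHO cells bearing TET-inducible ROR and ROR response element-luciferase; rest 5 hr at 37 C; add compound, then doxycycline; incubate 16 hr; add CellTiter-Glo and read luminescence as ATP-based viability.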

[15] = qHTS assay for cell viability of HEK293 cells (AID 743288); conditions: ATP luminescence (CellTiter-Glo), 18 h, stronger effect = lower value; also: nearly all actives have a fitted effect of over 50% in size
Summary of the method: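 HEK293, 18 h, 37 C, ATP luminescence. Cells at 2,000/well were allowed at least 5 h to settle before dosing; CellTiter-Glo developed 30 min at RT.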

[16] = Cell Viability - LYMP2-021 (AID 974); also: potency is read from the fitted curve at half-maximal effect
Summary of the method: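 Loss of cellular ATP, measured with a luciferase-based CellTiter-Glo readout, serves as the toxicity signal in human lymphoblastoid cells treated for 24 hours at 37 C. Potency is reported as AC50 from a standard Hill model.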

[17] = Cell Viability - LYMP2-020 (AID 986); also: nearly all actives have a fitted effect of over 55% in size; also: potency is read from the fitted curve at half-maximal effect
Summary of the method: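 Seed 2500 cells per well and incubate 5 hr at 37 C. Add compounds at a concentration series and incubate 24 hr at 37 C. Add CellTiter-Glo, wait 30 min at RT, read luminescence, and fit a Hill curve for AC50.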

[18] = Cell Viability - LYMP1-002 - Assay at 40 hr (AID 994); also: nearly all actives have a fitted effect of over 60% in size
Summary of the method: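 Cells are plated at 2500 per well and rested 5 hr at 37 C. Compounds are added and incubated 40 hr at 37 C. CellTiter-Glo reagent is added for 30 min at room temperature before luminescence is read.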

[19] = qHTS assay for small molecule activators of the p53 signaling pathway (AID 651743; active = well fitted activation curve with a large enough effect in the signal ratio, not every such curve was filed as active; the % refers to the signal ratio; also: series mostly up to about 92 µM); conditions: HCT-116 p53RE-bla, beta-lactamase FRET ratio, 16 h; activation: stronger effect = higher value
Summary of the method: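 Following 16 hours of compound exposure at 37 C, HCT-116 cells bearing the p53RE-bla reporter were loaded with LiveBLAzer B/G FRET substrate for 2 hours at room temperature and fluorescence intensity was recorded.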

[20] = biological target: Voltage-gated inwardly rectifying potassium channel KCNH2 (Homo sapiens) (UniProt Q12809); experiment: qHTS Assay for Small Molecule Inhibitors of the Human hERG Channel Activity (AID 588834);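 also: top concentration of the series differs between compounds; lower thallium flux fluorescence means stronger hERG block; nearly all actives have a fitted effect of over 50% in size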
Voltage-gated inwardly rectifying potassium channel KCNH2 (Homo sapiens), sequence (Q12809 whole entry, looked up): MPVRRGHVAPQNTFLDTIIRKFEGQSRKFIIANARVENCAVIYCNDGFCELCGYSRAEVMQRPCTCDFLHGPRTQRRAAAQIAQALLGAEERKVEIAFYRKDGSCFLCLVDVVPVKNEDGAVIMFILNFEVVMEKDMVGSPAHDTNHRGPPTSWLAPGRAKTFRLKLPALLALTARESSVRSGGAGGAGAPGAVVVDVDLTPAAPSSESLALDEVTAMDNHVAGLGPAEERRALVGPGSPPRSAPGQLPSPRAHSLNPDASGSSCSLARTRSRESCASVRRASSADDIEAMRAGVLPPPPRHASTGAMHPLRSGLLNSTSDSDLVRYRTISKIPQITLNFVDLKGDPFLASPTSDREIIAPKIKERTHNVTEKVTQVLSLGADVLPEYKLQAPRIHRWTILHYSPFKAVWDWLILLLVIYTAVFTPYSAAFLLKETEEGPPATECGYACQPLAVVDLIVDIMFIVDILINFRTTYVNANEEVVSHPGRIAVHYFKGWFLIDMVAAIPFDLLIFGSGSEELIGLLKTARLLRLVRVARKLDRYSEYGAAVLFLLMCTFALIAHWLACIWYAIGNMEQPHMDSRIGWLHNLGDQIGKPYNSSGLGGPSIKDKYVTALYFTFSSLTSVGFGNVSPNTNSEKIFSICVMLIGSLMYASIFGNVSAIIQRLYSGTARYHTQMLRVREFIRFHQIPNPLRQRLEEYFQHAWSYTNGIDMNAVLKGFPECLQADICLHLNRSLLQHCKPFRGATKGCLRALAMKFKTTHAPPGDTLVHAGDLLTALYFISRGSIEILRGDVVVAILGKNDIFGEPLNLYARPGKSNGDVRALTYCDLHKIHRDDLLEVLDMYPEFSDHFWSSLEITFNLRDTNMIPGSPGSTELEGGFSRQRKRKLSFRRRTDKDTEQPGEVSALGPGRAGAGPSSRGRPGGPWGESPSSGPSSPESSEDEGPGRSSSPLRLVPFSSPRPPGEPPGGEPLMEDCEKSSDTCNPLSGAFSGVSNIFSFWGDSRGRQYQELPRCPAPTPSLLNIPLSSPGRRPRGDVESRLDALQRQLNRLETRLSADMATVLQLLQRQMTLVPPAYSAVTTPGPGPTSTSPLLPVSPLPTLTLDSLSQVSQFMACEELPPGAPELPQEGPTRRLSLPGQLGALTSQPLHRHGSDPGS
Summary of the method: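 Homogeneous FluxOR thallium flux assay using hERG-expressing U2OS cells (BacMam). Compound treatment about 10 minutes preceded stimulation; reduced fluorescence taken as channel block.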

Row | SMILES | outcome [1] | Potency [2] | Potency [3] | Potency [4] | Potency [5] | Potency [6] | Potency [7] | Potency [8] | max response [9] | activation [10] | activation [11] | Potency [12] | Potency [13] | Potency [14] | max response [15] | Potency [16] | Potency [17] | Potency [18] | activation [19] | Potency [20]
1 | N#CC(Cl)(Cl)Cl | inactive | inactive | inactive | inactive | inactive | inactive | inactive | inactive | 11.1% | -0.633% | 0.19% | inactive | inactive | inactive | -13% |  |  |  |  | 
2 | c1ccc(NNc2ccccc2)cc1 | inactive | inactive | inactive |  | inactive | inactive | inactive | inactive | 1.29% and 6.1% | 0.182% and 3.71% |  | inactive | inactive | inactive |  | inactive | inactive | inactive | -0.259% and 0.698% | 
3 | Nc1ccc([N+](=O)[O-])cc1N | inactive | inactive | inactive | inactive | inactive |  |  |  | -24.9% and -14.3% |  | 1.47% and 1.07% | 42.2 µM (active) |  | inactive |  |  |  | inactive | -2.47% | inactive
4 | CN(C)C(=O)Nc1ccc(Cl)cc1 |  | inactive | inactive | inactive | inactive | inactive |  | inactive | -0.754% and 1.84% | 2.75% and -0.215% | 1.83% and 5.75% | inactive | inactive | inactive | 10.7% and -3.59% | inactive | inactive | inactive | -1.85% and -2.71% | inactive
5 | O=[N+]([O-])c1cc(Cl)c(Cl)c(Cl)c1 | inactive | inactive | inactive | inactive | inactive | inactive | inactive | inactive | -5.05% | -1.89% |  | inactive | inactive | inactive |  | inactive | inactive | inactive | -1.35% | inactive
6 | O=[N+]([O-])c1ccccc1O | inactive | inactive |  | inactive | inactive | inactive | inactive | inactive |  |  | 0.0323% | inactive | inactive | inactive |  | inactive | inactive | inactive | -2.01% | inactive
7 | COC(C)(C)C | inactive | inactive | inactive |  | inactive | inactive | inactive | inactive | 6.43% | 1.85% | -1.78% | inactive | inactive | inactive | -5.4% |  | inactive | inactive | -2.31% | inactive
8 | O=Cc1ccc(Cl)cc1Cl | inactive |  | inactive | inactive |  | inactive | inactive | inactive | 2.38% | 1.15% |  |  | inactive | inactive | -8.13% | inactive | inactive | inactive | -1.2% | inactive
9 | Oc1cccc(Cl)c1 | inactive | inactive |  | inactive | inactive | inactive |  | inactive | 4.02% | -0.548% | -0.063% | inactive | inactive | inactive | 0.616% | inactive | inactive | inactive | 0.857% | 
10 | O=C(O)C(Br)CBr (stereo unspecified) |  |  | inactive |  | inactive | inactive |  |  |  | 1.48% | 2.43% | inactive | inactive |  | -8.07% | inactive | inactive |  |  | inactive
11 | CN1CSC(=S)N(C)C1 | inactive | inactive | 31.6 µM (active) | 39.8 µM (active) | 25.1 µM (active) |  | 31.6 µM (active) | 20 µM (active) | -34.7% | -0.197% and -1.34% | -0.101% and -0.0706% | inactive |  |  | -15.3% | 39.8 µM (active) | 39.8 µM (active) |  | 0.178% and -0.711% | inactive
12 | Nc1ccc(Cc2ccc(N)c(Cl)c2)cc1Cl |  |  | inactive |  |  |  | inactive | inactive | -29.3% |  | 3.75% |  | inactive | inactive | -12.3% | inactive | inactive | inactive | -1.58% | 
13 | Oc1c(Cl)c(Cl)cc(Cl)c1Cl |  | inactive | inactive | inactive | inactive | inactive | inactive | inactive |  |  | 0.522% | 21.1 µM (active) | inactive |  | 1.93% |  | inactive | inactive |  | inactive
14 | ClCCCCl | inactive |  | inactive |  | inactive | inactive | inactive | inactive |  | 0.207% | -1.95% | inactive | inactive | inactive | 2.44% | inactive | inactive | inactive | -3.64% | inactive
